Screens from PubChem BioAssay.
SIRT5 block: inhibitors of human sirtuin-5 desuccinylase; Q9NXA8; Purified SirT5, succinyl-peptide AMC, trypsin-coupled fluorescence; inhibition, % at 15 µM; 330,000 tested, 1.1% active; in the data active = inhibition above about 15%
PDI inh: PDI (human) enzyme inhibition; AID 588391; PDI insulin aggregation turbidity, A650, 90 min; 350,000 tested, 0.052% active; inhibition, % at 10 µM;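 active = mean inhibition across replicates of 30% or more, whatever share of single replicates reach that level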
Target sequence (P07237 whole entry, looked up): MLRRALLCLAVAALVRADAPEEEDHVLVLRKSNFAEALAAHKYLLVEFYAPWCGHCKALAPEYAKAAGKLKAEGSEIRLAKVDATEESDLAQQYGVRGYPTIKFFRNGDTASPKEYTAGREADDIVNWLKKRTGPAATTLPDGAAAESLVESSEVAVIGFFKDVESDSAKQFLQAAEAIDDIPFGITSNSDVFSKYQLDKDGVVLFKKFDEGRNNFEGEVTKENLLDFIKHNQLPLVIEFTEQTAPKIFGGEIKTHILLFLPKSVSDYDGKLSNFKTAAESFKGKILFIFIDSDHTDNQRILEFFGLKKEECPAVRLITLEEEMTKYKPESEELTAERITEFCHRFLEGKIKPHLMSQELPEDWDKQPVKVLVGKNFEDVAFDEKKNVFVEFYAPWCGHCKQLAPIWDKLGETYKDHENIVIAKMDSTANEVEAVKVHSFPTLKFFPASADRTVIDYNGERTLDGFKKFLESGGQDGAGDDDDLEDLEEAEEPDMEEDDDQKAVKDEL
HDAC3 inhib: inhibitors of human histone deacetylase 3. O15379. recombinant HDAC3, fluorogenic peptide/trypsin coupled, fluorescence. inhibition, % at 8.3 µM. 320,000 tested, 0.15% active; in the data active = inhibition above about 26%, passing the limit was not always enough
ERAP1 inh: inhibitors of human ERAP1 aminopeptidase. recombinant ERAP1, Leu-AMC fluorescence, 60 min. inhibition, % at 10.7 µM. 340,000 tested, 0.15% active;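 active = mean replicate inhibition of at least 30%, or all replicates individually reaching that 30% level; inactive = mean below 30% and not every replicate reaching it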;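 note: 0% = neutral control wells and 100% = L-leucinethiol positive control wells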
ERp5 inh: blocks human ERp5 reductase activity on insulin; AID 651711; Q15084; 350,000 tested, 0.05% active; ERp5 insulin aggregation, absorbance 650 nm, 90 min; inhibition, % at 9.99 µM;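 active = mean replicate inhibition above about 25%, with every replicate also reaching it, limit read from the data, passing the limit was not always enough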
The depositor's hits bear a star; / = no result shown; ! = not confirmed by another sample. The sample as a whole holds a higher share of hits than the screen did.

SMILES	SIRT5 block	PDI inh	HDAC3 inhib	ERAP1 inh	ERp5 inh
CC(C)CC#Cc1ccc2c(c1)O[C@@H](CN(C)C(=O)NC1CCCC1)[C@H](C)CN([C@@H](C)CO)S2(=O)=O	16*	/	/	0	3
CN(C)CCCNC(=O)C[C@@H]1CC[C@H]2[C@@H](COc3ccc(NC(=O)c4ccccc4F)cc3C(=O)N2C)O1	4	/	/	-3	2
COc1ccc(C(=O)N/N=C/c2c(CO)cnc(C)c2O)cc1	-4	-2	-18	33*	1
O=C(O)[C@H]1CCCC[C@H]1C(=O)Nc1ccc(S(=O)(=O)N2CCCCC2)cc1	-3	-3	2	-3	4
COc1ccc(C=O)c2[nH]c3c(Cl)ncnc3c12	17*	2	/	1	1
C[C@@H]1CN([C@@H](C)CO)C(=O)c2cccc(NC(=O)c3cnccn3)c2O[C@H]1CN(C)C(=O)NC1CCCCC1	-1	/	/	5	0
CC(C)Cn1c(N)c(C(=O)COC(=O)c2cc(S(=O)(=O)N3CCOCC3)ccc2Br)c(=O)n(C)c1=O	1	3	34*	0	4
Cc1ccc(S(=O)(=O)NC(CC(C)C)C(=O)NCC(c2ccco2)N2CCCCC2)cc1 (stereo not drawn)	-4	8	-5	4	6
CN(C)S(=O)(=O)n1cc(/C=C(\NC(=O)c2ccccc2Cl)C(=O)NCCCn2ccnc2)c2ccccc21	19*	-12	7	-1	4
C[C@@H]1CN([C@H](C)CO)C(=O)c2cc(NC(=O)Nc3cccc4ccccc34)ccc2O[C@@H]1CN(C)C(=O)Nc1cccc2ccccc12	7	/	/	1	33*
O=C(C[C@H]1C[C@H]2c3cc(NS(=O)(=O)c4ccccc4)ccc3O[C@H]2[C@@H](CO)O1)NC1CCCCC1	-3	/	/	0	-1
CN1CCN(C(=O)c2cc3c(c(-c4cccc(C#CCC5CCCC5)c4)n2)[C@@H](CCO)N(S(=O)C(C)(C)C)C3)CC1 (stereo partly drawn)	8	/	/	-4	1
COC(=O)[C@]1(C)N[C@H](CN(C)C(=O)c2ccccc2)[C@@H]2C(=O)N(C)C(=O)[C@@H]21	34*	-10	-10	-4	-1
Cc1cc(C(=O)Nc2cccc3c2O[C@H](CN(C)Cc2ccc(Oc4ccccc4)cc2)[C@@H](C)CN([C@H](C)CO)C3=O)n(C)n1	17*	/	/	1	4
C[C@H](CO)N1C[C@H](C)[C@H](CN(C)Cc2ccc(-c3ccccc3)cc2)Oc2cc(C#C[C@@H](C)O)ccc2S1(=O)=O	25*	/	/	1	9
c1ccc2c(CN3CCCCC3)csc2c1	15*	-2	-6	7	-1
COC(=O)c1cccc(-n2sc3ccccc3c2=O)c1	0	-4	67*	86*	4
CCCNC(=O)[C@@H]1[C@@H](CO)[C@@H]2Cn3c(cccc3=O)[C@@H]2N1C(=O)C1CCC1	7	/	/	3	1
COc1ccc(NC(=O)CN(C)C(=O)Cn2cnc3c2c(=O)n(C)c(=O)n3C)cc1	-2	-3	-2	7	-1
Cc1noc(C)c1S(=O)(=O)Nc1ccc2c(c1)C(=O)N([C@H](C)CO)C[C@H](C)[C@@H](CN(C)Cc1ccc(C(F)(F)F)cc1)OCCCC[C@H](C)O2	25*	/	/	1	-3
Cc1cc(/C=N/Nc2ccc([N+](=O)[O-])cn2)c(C)n1-c1ccc(C(=O)O)cc1	32*	14	11	-3	6
C[C@H]1CN([C@@H](C)CO)S(=O)(=O)c2ccc(C#Cc3cccc(F)c3)cc2O[C@H]1CN(C)S(=O)(=O)c1ccccc1F	42*	/	/	1	12
COc1ccccc1NC(=O)N[C@@H]1C=C[C@@H](CC(=O)N2CCC(Cc3ccccc3)CC2)O[C@@H]1CO	1	/	/	2	3
Cc1ccc(S(=O)(=O)N(C)C[C@H]2Oc3ccc(NC(=O)Nc4cccc5ccccc45)cc3CC(=O)N([C@@H](C)CO)C[C@H]2C)cc1	19*	/	/	1	0
C[C@H](CO)N1C[C@H](C)[C@H](CN(C)S(=O)(=O)c2ccc(C#N)cc2)Oc2ncc(C#Cc3ccccc3)cc2C1=O	4	/	/	-1	-3
SMILES	SIRT5 block	PDI inh	HDAC3 inhib	ERAP1 inh	ERp5 inh
Cc1ccc(NS(=O)(=O)c2ccc(C(=O)N3CCN(c4ccccn4)CC3)cc2)cc1	/	12	5	/	/
CC12CCC3c4ccc(O)cc4CCC3C1CCC2=O (stereo not drawn)	-1	45*	-5	-3	-10
C[C@H](CO)N1C[C@H](C)[C@@H](CN(C)S(=O)(=O)c2ccccc2)Oc2c(cccc2N(C)C)C1=O	25*	5	-1	-1	-5
Cc1csc2ncc(C(=O)N3c4ccccc4CC3C)c(=O)n12 (stereo not drawn)	16*	/	-1	0	4
COc1ccc(NC(=O)Nc2cccc3c2O[C@H](CN(C)C(=O)Nc2ccccc2)[C@@H](C)CN([C@@H](C)CO)C3=O)cc1	-3	/	/	/	-3
COc1cccc(S(=O)(=O)N(C)C[C@@H]2Oc3ncc(C#CCN(C)C)cc3C(=O)N([C@@H](C)CO)C[C@H]2C)c1	-6	/	/	-1	-1
C[C@@H]1CN([C@H](C)CO)C(=O)c2cc(C#CC3CCCCC3)cnc2O[C@@H]1CN(C)S(=O)(=O)c1cccc(F)c1	6	/	/	5	0
Cc1c(NC(=O)CN2CCN(c3ccc(O)cc3)CC2)c(=O)n(-c2ccccc2)n1C	1	7	7	-1	-7
CN(C)C(=O)c1cccc(-c2ccc([C@H]3[C@@H](CO)N4CCCCN(S(C)(=O)=O)C[C@@H]34)cc2)c1	41*	/	/	0	1
Cc1cccc(NCC(=O)N/N=C/c2cccc(Br)c2)c1	2	0	6	-1	0
O=C1CN(S(=O)(=O)c2ccccc2)C[C@H]2[C@@H](c3ccc(C#Cc4ccccc4)cc3)[C@@H](CO)N12	6	/	/	1	1
Cc1ccc(C(=O)CSc2nc(N)cc(=O)[nH]2)cc1C	-2	-16	5	4	4
COCC(=O)N1CC2(CCN(C(=O)c3ccccn3)CC2)c2c(n(C)c3cc(OC)ccc23)[C@@H]1CO	-3	/	/	0	2
O=C(O)c1ccccc1NS(=O)(=O)c1cccc(NS(=O)(=O)c2cc(Br)ccc2Br)c1	5	1	2	33*	1
CCN1C(=O)[C@H]2[C@@H](c3ccc(-c4cccc(Cl)c4)c(OC)c3)N[C@@](CC(C)C)(C(=O)OC)[C@H]2C1=O	25*	-27	2	0	2
CC(=O)N1CCCCN2[C@H](CO)[C@@H](c3ccc(Br)cc3)[C@@H]2C1	0	/	/	0	-1
COC(=O)c1sccc1Oc1ccc(Cl)cc1N1C(=O)CCC1=O	-4	1	-3	1	1
CCCCn1c(N)c(N(CC(C)C)C(=O)CSCc2ccc(Cl)c(Cl)c2)c(=O)[nH]c1=O	17*	-6	/	5	3
NNC(=O)Nc1cccc(C(F)(F)F)c1	41*	-5	3	3	1
O=C(O)c1ccc(NC(=O)C(c2ccccc2)c2ccccc2)cc1	-2	-1	-1	-2	5
NC1=NC[C@H](c2ccccc2)N1CC1CCCCC1	/	-3	-3	/	0
O=C1CCCC/C1=C\Nc1ccc(C(=O)O)c(O)c1	23*	17	3	-3	2
CC1(C)OC(=O)C(=Cc2ccc(-c3ccc(Cl)c(C(=O)O)c3)o2)C(=O)O1	5	17	9	-9	0
Cc1noc(C)c1C(=O)N(C)C[C@@H]1OCc2ccccc2-c2c(n(C)c3ccccc23)C(=O)N([C@@H](C)CO)C[C@H]1C	1	/	/	1	10
c1cc[n+](CCC[n+]2ccccc2)cc1	-3	-1	3	110*	0
CN(C)C(=O)C[C@H]1C[C@@H]2c3cc(NS(C)(=O)=O)ccc3O[C@@H]2[C@@H](CO)O1	0	/	/	-2	-1
C[C@@H]1CN([C@@H](C)CO)C(=O)Cc2cc(NC(=O)Cc3ccccc3)ccc2O[C@@H]1CN(C)C(=O)Nc1ccc(C(F)(F)F)cc1	4	/	/	-2	37*
